Source: PubChem BioAssay (NCI)
Several values for one entry are separate records, joined by “and”; a condition that tells them apart may be missing. Equal entries are not always repeated. This is part of a sample that, as a whole, favours compounds with a hit. Of some 83,000 tested, about 20% had one in any assay.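 Treatment: one concentration, 48 hours, 96-well format. Scoring: percent growth, with anything below 10 considered active.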

Experiments:
Test in all cases: NCI-60 one-dose screen, 48 h (100 = growth as untreated, 0 = no growth, -100 = all killed)
Conditions in all cases: 10 µM unless noted
SK-MEL-2 melanoma = system: SK-MEL-2 melanoma
EKVX NSCLC = system: EKVX NSCLC
SN12C renal = system: SN12C renal
UO-31 renal = system: UO-31 renal
TK-10 renal = system: TK-10 renal
ACHN renal = system: ACHN renal
CAKI-1 renal = system: CAKI-1 renal
A498 renal = system: A498 renal
CCRF-CEM leukemia = system: CCRF-CEM leukemia
MOLT-4 leukemia = system: MOLT-4 leukemia

Measured: growth

O=C(O)c1cccc(Br)c1
inactive: SK-MEL-2 melanoma 105% | EKVX NSCLC 105% and 101% | SN12C renal 104% | UO-31 renal 68.5% and 88.8% | TK-10 renal 108% and 93.6% | ACHN renal 107% and 108% | CAKI-1 renal 102% and 99% | A498 renal 99.8% and 83% | CCRF-CEM leukemia 99.7% and 101% | MOLT-4 leukemia 85.9% and 96.2%

CNc1ccc(O)cc1
inactive: SK-MEL-2 melanoma 110% and 118% | EKVX NSCLC 80.1% | SN12C renal 103% | UO-31 renal 82.4% and 95.4% | TK-10 renal 144% and 121% | ACHN renal 92.6% and 112% | CAKI-1 renal 105% and 104% | A498 renal 90.9% and 68.1% | CCRF-CEM leukemia 101% and 110% | MOLT-4 leukemia 110% and 129%

CC1(C)CC(=O)NC1=O
inactive: SK-MEL-2 melanoma 99.2% | EKVX NSCLC 103% | SN12C renal 101% | UO-31 renal 87.1% | TK-10 renal 91.8% | ACHN renal 98.2% | CAKI-1 renal 93.5% | A498 renal 81.5% | CCRF-CEM leukemia 95.6% | MOLT-4 leukemia 107%

COc1cc(NCCCCCCCNC(C)C)c2nccc(C)c2c1
inactive: SK-MEL-2 melanoma 103% and 126% | EKVX NSCLC 82.9% and 50.6% | SN12C renal 78% and 61.7% | UO-31 renal 38.4% and 47.1% | TK-10 renal 90.3% and 67.6% | ACHN renal 91.8% and 67.3% | CAKI-1 renal 87.7% and 45.5% | A498 renal 80.5% and 49.2% | CCRF-CEM leukemia 92.7% | MOLT-4 leukemia 80%

COc1ccc([N+](=O)[O-])cc1OC
inactive: SK-MEL-2 melanoma 123% and 103% | EKVX NSCLC 98.6% and 102% | SN12C renal 99.6% and 108% | UO-31 renal 76.2% and 99.1% | TK-10 renal 98.9% and 108% | ACHN renal 99% and 93.5% | CAKI-1 renal 93.8% and 102% | A498 renal 73.1% and 128% | CCRF-CEM leukemia 89.6% and 102% | MOLT-4 leukemia 91.2% and 104%

O=C(O)c1ccc2c3ccc(C(=O)O)c4c(C(=O)O)ccc(c5ccc(C(=O)O)c1c25)c43
inactive: SK-MEL-2 melanoma 91.3% | EKVX NSCLC 101% | SN12C renal 101% | UO-31 renal 85.8% | TK-10 renal 117% | ACHN renal 107% | CAKI-1 renal 80% | A498 renal 108% | CCRF-CEM leukemia 111% | MOLT-4 leukemia 106%

Cc1cc(Cl)nc(Nc2ccccc2)n1
inactive: SK-MEL-2 melanoma 106% | EKVX NSCLC 93.8% | SN12C renal 96.1% | UO-31 renal 102% | TK-10 renal 94.4% | ACHN renal 98.9% | CAKI-1 renal 78.7% | A498 renal 93.3% | CCRF-CEM leukemia 99.3% | MOLT-4 leukemia 94.8%

CC(C)(C)C1=CC(=O)C(C(C)(C)C)=CC1=O
inactive: SK-MEL-2 melanoma 95.2% and 94.5% | EKVX NSCLC 97.6% and 108% | SN12C renal 93.7% and 102% | UO-31 renal 93.1% and 91.5% | TK-10 renal 102% and 94.6% | ACHN renal 94.5% and 114% | CAKI-1 renal 90.7% | A498 renal 122% | CCRF-CEM leukemia 96.1% and 97.9% | MOLT-4 leukemia 83.4% and 105%

CS(=O)(=O)OCC1NC(=O)C(COS(C)(=O)=O)NC1=O (stereo not given)
inactive: SK-MEL-2 melanoma 75.4% and 89.1% | EKVX NSCLC 98.9% and 89.2% | SN12C renal 108% and 111% | UO-31 renal 91.7% and 94.1% | TK-10 renal 130% and 138% | ACHN renal 93.7% and 85.9% | CAKI-1 renal 97% and 91.3% | A498 renal 104% and 154% | CCRF-CEM leukemia 82.4% and 74.2% | MOLT-4 leukemia 91.6% and 69%

COc1ccc2oc3cc(NCCN(C)C)ccc3c(=O)c2c1
inactive: SK-MEL-2 melanoma 108% and 107% | EKVX NSCLC 85.9% | SN12C renal 81.7% and 64.2% | UO-31 renal 82.9% and 67.4% | TK-10 renal 106% and 98.9% | ACHN renal 74.5% and 58.9% | CAKI-1 renal 77.2% and 63.5% | A498 renal 121% and 85.7% | CCRF-CEM leukemia 70.3% | MOLT-4 leukemia 80.3% and 50.9%

CCOc1ccc(/C=C\C(=O)O)cc1
inactive: SK-MEL-2 melanoma 114% | EKVX NSCLC 115% | SN12C renal 101% | UO-31 renal 98.7% | TK-10 renal 109% | ACHN renal 109% | CAKI-1 renal 113% | A498 renal 101% | CCRF-CEM leukemia 96% | MOLT-4 leukemia 92%

COC(=O)c1cc(C(=O)OC)cc([N+](=O)[O-])c1
inactive: SK-MEL-2 melanoma 109% | EKVX NSCLC 105% | SN12C renal 111% | UO-31 renal 83.6% | TK-10 renal 110% | ACHN renal 106% | CAKI-1 renal 109% | A498 renal 93.8% | CCRF-CEM leukemia 102% | MOLT-4 leukemia 71%

O=C(O)c1c2c(nc3ccccc13)Cc1ccccc1-2
inactive: SK-MEL-2 melanoma 109% and 122% | EKVX NSCLC 104% and 72.5% | SN12C renal 108% and 87% | UO-31 renal 73.6% and 63.6% | TK-10 renal 114% and 101% | ACHN renal 103% and 101% | CAKI-1 renal 98% and 86.2% | A498 renal 78.5% and 95.6% | CCRF-CEM leukemia 91.1% and 77.3% | MOLT-4 leukemia 96.2% and 114%

COC(=O)c1ccccc1Cl
inactive: SK-MEL-2 melanoma 108% | EKVX NSCLC 99.9% | SN12C renal 105% | UO-31 renal 93.8% | TK-10 renal 97.1% | ACHN renal 106% | CAKI-1 renal 99.6% | A498 renal 88.8% | CCRF-CEM leukemia 100% | MOLT-4 leukemia 105%

Cc1ccc(N)cc1S(=O)(=O)O
inactive: SK-MEL-2 melanoma 120% | EKVX NSCLC 109% and 105% | SN12C renal 103% and 106% | UO-31 renal 84.4% and 91.5% | TK-10 renal 75% and 135% | ACHN renal 101% and 118% | CAKI-1 renal 96.8% and 106% | A498 renal 113% | CCRF-CEM leukemia 60.6% and 109% | MOLT-4 leukemia 94.4%

CC(C)(C(=O)c1cccnc1)c1cccnc1
inactive: SK-MEL-2 melanoma 101% and 99.7% | EKVX NSCLC 102% and 124% | SN12C renal 96.1% and 113% | UO-31 renal 77.5% and 93.4% | TK-10 renal 103% and 110% | ACHN renal 97.3% and 111% | CAKI-1 renal 98.5% and 109% | A498 renal 73.3% and 130% | CCRF-CEM leukemia 91.8% | MOLT-4 leukemia 96.3% and 126%

N#Cc1c[nH]n2ccnc12
inactive: SK-MEL-2 melanoma 105% | EKVX NSCLC 90.3% | SN12C renal 99.8% | UO-31 renal 94.7% | TK-10 renal 103% | ACHN renal 112% | CAKI-1 renal 104% | A498 renal 117% | CCRF-CEM leukemia 109% | MOLT-4 leukemia 109%

COC(=O)CCOc1ccccc1
inactive: SK-MEL-2 melanoma 84% | EKVX NSCLC 96.6% | SN12C renal 110% | UO-31 renal 86.8% | TK-10 renal 108% | ACHN renal 91.8% | CAKI-1 renal 86.3% | A498 renal 83.9% | CCRF-CEM leukemia 95.2% | MOLT-4 leukemia 98.6%

O=C(OCc1ccccc1)c1ccccc1
inactive: SK-MEL-2 melanoma 126% and 87.8% | EKVX NSCLC 101% and 104% | SN12C renal 93.2% and 117% | UO-31 renal 107% and 64.8% | TK-10 renal 105% and 102% | ACHN renal 111% and 98.1% | CAKI-1 renal 99.7% and 90.2% | A498 renal 88.6% and 81.3% | CCRF-CEM leukemia 104% | MOLT-4 leukemia 102% and 83.3%

CCN(CC)CCNC(=O)c1ccc(NCN2C(=O)NC(c3ccccc3)(c3ccccc3)C2=O)cc1
inactive: SK-MEL-2 melanoma 106% and 112% | EKVX NSCLC 90.6% and 95.3% | SN12C renal 107% and 105% | UO-31 renal 86.6% and 67.1% | TK-10 renal 115% and 114% | ACHN renal 107% and 104% | CAKI-1 renal 90.5% and 88.1% | A498 renal 81.1% and 205% | CCRF-CEM leukemia 101% | MOLT-4 leukemia 102% and 108%

O=C(O)C(Cc1ccc(OS(=O)(=O)Cc2ccccc2)cc1)NS(=O)(=O)Cc1ccccc1 (stereo not given)
inactive: SK-MEL-2 melanoma 110% and 108% | EKVX NSCLC 102% and 115% | SN12C renal 110% and 104% | UO-31 renal 95.8% and 86.1% | TK-10 renal 101% and 110% | ACHN renal 105% and 101% | CAKI-1 renal 90.9% and 98.6% | A498 renal 114% and 130% | CCRF-CEM leukemia 115% and 112% | MOLT-4 leukemia 121% and 102%
